# From PubChem BioAssay
# An excerpt weighted towards active compounds, which were near 2.1% of everything screened.
# ID4 SMM: binders of human ID4 protein; AID 624137; 31,000 compounds, 1.2% hits; calls only; small molecule microarray, Flag-ID4 binding, fluorescence F/B; P47928; call rule not given here;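 also: a binder raises fluorescence above local background on the spot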
# Target sequence (P47928 whole entry, looked up): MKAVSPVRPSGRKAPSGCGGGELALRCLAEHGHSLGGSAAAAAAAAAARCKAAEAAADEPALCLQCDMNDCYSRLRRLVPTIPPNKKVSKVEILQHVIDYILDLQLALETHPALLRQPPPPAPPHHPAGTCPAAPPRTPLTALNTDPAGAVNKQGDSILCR
# STK33 inh: human STK33 kinase inhibition | ADP-Glo luminescence, MBP substrate | inhibition, % at 12.5 µM | 27,000 compounds, 0.44% hits | Q9BYT3; in the data active = inhibition above about 20%
# p53 PUMA act: restores mutant p53 pathway signaling in SW480 cells. activation, % at 9.98 µM. SW480 PUMA-promoter luciferase, p53 mutant reactivation. 28,000 compounds, 1.5% hits; in the data active = activation above about 52%
# * hit, by the source's call; i = inactive; x = no result given; + = active, no number.
SMILES,ID4 SMM,STK33 inh,p53 PUMA act
Cc1sc2ncnc(SCC(=O)c3cc(Cl)sc3Cl)c2c1C,i,-5.0,-9.1
O=C(O)CN(CC(=O)O)S(=O)(=O)c1ccc(Cl)cc1,i,0.5,4.8
COc1ccc(S(=O)(=O)NC2CCN(Cc3ccc(OCCO)cc3)CC2)cc1,i,x,x
C[C@H](CO)N1C[C@H](C)[C@@H](CN(C)CC2CCCCC2)OCc2cn(nn2)CCCC1=O,+,1.3,x
N#CCCN(CCC#N)C(=O)c1cc(-c2ccccc2)nc2ccccc12,+,0.1,3.6
CCn1ncc(C2=NOC(C(=O)Nc3ccc(Cl)c(Cl)c3)C2)c1C (stereo not drawn),i,-3.1,-10.0
Cc1cc([N+](=O)[O-])ccc1NC(=O)CSc1n[nH]c(-c2ccc(Cl)cc2)n1,i,0.8,-3.1
Cc1cc(=O)oc2cc(NC(=S)NCCCN3CCCC3=O)ccc12,i,-1.5,38.7
Cc1ccccc1-c1nc2cc(NC(=O)COc3ccc(Br)cc3)ccc2o1,i,4.5,74.4*
C[C@H](CO)N1C[C@H](C)[C@@H](CN(C)C(=O)Nc2ccccc2F)OCc2cnnn2CCCC1=O,+,-1.3,11.2
NC(=O)[C@@H]1[C@H]2C(=O)O[C@H](c3ccccc3)[C@H](c3ccccc3)N2[C@H](c2ccc(OCCO)cc2)[C@@]12C(=O)Nc1ccc(C#CC3=CCCCC3)cc12,x,8.7,x
COc1cc(NC(=O)C(C)Oc2ccc(Cl)cc2Cl)ccc1NC(=O)c1ccco1 (stereo not drawn),i,9.4,67.1*
CN1N=C(c2coc3ccccc23)CC1(O)C(F)(F)F (stereo not drawn),i,x,72.6*
CNC[C@@H]1Oc2ncc(-c3ccc(C#N)cc3)cc2C(=O)N([C@H](C)CO)C[C@@H]1C,+,x,3.2
CC(NS(=O)(=O)c1cc(Cl)ccc1Cl)C(=O)Nc1cccc([N+](=O)[O-])c1 (stereo not drawn),i,-0.3,-5.1
Cn1cc(CNC(=O)c2cc(-c3ccc(Br)cc3)nc3ccccc23)cn1,i,0.3,36.1
C[C@@H]1CN([C@@H](C)CO)C(=O)c2cc(NC(=O)c3ccncc3)ccc2O[C@@H](C)CCCCO[C@H]1CN(C)C(=O)Cc1ccccc1,+,x,3.0
N#Cc1ccccc1CSc1nc(N)cc(=O)[nH]1,i,0.9,4.3
CCO[C@@H]1OC(C(=O)N2CCOCC2)=C[C@H](c2ccc3c(c2)OCO3)[C@H]1CCCO,i,x,x
N#Cc1c(-c2ccccc2)nc(SCC(=O)Nc2ccc(Oc3ccccc3)cc2)[nH]c1=O,i,-6.5,12.5
O=C(CCCN1C(=O)c2ccccc2C1=O)Nc1ccc(F)c(Cl)c1,i,-9.4,-0.9
COC(=O)c1cc(OC)c(OC)cc1NC(=O)COc1ccc(C(C)(C)C)cc1Br,i,0.1,-8.8
O=C1c2cccc3cccc(c23)C(=O)N1CCCSc1n[nH]c(-c2ccc(Cl)cc2)n1,i,3.0,22.0
Cc1cc(-c2nc3ccccc3s2)ccc1NC(=O)COc1ccccc1[N+](=O)[O-],i,-1.3,40.0
Cc1ccccc1-c1nc(S(=O)(=O)c2ccc(Cl)cc2)c(NCc2cccnc2)o1,i,5.4,-20.8
SMILES,ID4 SMM,STK33 inh,p53 PUMA act
N#Cc1c(NC(=O)CSc2nnc(N)s2)sc2c1CCCC2,i,1.3,8.4
O=[N+]([O-])c1cccc(COc2ccc(-c3cnc4ccccc4n3)cc2)c1,i,3.8,62.9*
Cc1ccc(NC(=O)c2ccc(OC(=O)CCN3C(=O)c4ccccc4C3=O)cc2)cc1,i,9.7,102.1*
O=C1O[C@H](c2ccccc2)[C@H](c2ccccc2)N2[C@H]1[C@@H](C(=O)N1CCCCCCC1)[C@]1(C(=O)Nc3ccccc31)[C@H]2c1ccc(OCCO)cc1,i,17.0,x
CCn1c(SCC(=O)Nc2ccc(Cl)cc2)nnc1-c1ccco1,i,-2.4,20.2
CC(=O)c1ccc(NC(=O)CSc2nc(-c3ccccc3)c(C#N)c(=O)[nH]2)cc1,i,-1.3,59.0*
CCc1cc2c(SCC(=O)Nc3cccc(C)c3)ncnc2s1,i,0.5,-9.3
COC(=O)c1ccc(NC(=O)CSc2nnc(-c3cnccn3)n2C)cc1,i,0.7,-1.1
NS(=O)(=O)c1ccc(N(S(=O)(=O)c2ccccc2)S(=O)(=O)c2ccccc2)cc1,i,x,-15.4
Cc1ccc(-c2noc(CN(C(=O)c3ccccc3-c3ccccc3)C(C)C)n2)cc1,i,0.4,-22.5
CC(=O)Nc1ccccc1NC(=O)COc1ccc(C(C)(C)C)cc1Br,i,-1.9,-12.5
c1csc(-c2nn3c(C4COc5ccccc5O4)nnc3s2)c1 (stereo not drawn),i,0.4,68.2*
COc1ccc(NC(=O)COc2ccccc2Cl)c([N+](=O)[O-])c1,i,1.8,84.3*
C[C@@H]1CN([C@@H](C)CO)C(=O)c2cc(NC(=O)CCCN(C)C)ccc2O[C@@H]1CN(C)S(=O)(=O)c1cccs1,x,-0.5,x
O=C(Cn1cnc2ccccc2c1=O)Nc1ccc(F)cc1F,i,-2.5,-6.4
O=C(COc1cccc(-c2cnc3ccccc3n2)c1)c1ccccc1,i,-3.0,39.7
Cc1ccc(-c2nc3cc(Cl)ccc3o2)cc1NC(=O)COc1ccccc1[N+](=O)[O-],i,-2.0,1.0
Cc1ccc(Oc2ncccc2NC(=O)C(=S)NCc2ccccc2)c2c1CCC2,x,-0.3,x
Cc1ccc(OCC(=O)Nc2ccccc2C#N)cc1C,i,-0.6,83.3*
C[C@@H]1CCCCO[C@H](CN(C)C(=O)C2CCCCC2)[C@@H](C)CN([C@@H](C)CO)C(=O)c2cc(NC(=O)c3ccncc3)ccc2O1,+,x,4.0
OCC1(CO)COC(COc2ccccc2)=N1,+,x,2.3
O=C(C[C@H]1CC[C@@H](NC(=O)C2CCC2)[C@@H](CO)O1)NCCCN1CCOCC1,+,x,x
CC1(C)C[C@H]2C[C@H]3C(Br)=CC2(CO1)C(=O)[C@]31CO1,i,x,x
CNC[C@@H]1Oc2c(NC(=O)c3cnccn3)cccc2C(=O)N([C@@H](C)CO)C[C@@H]1C,+,x,5.9
COc1ccc(NC(=O)CSc2nc3sc4c(c3c(=O)n2-c2ccccc2)CCC4)c([N+](=O)[O-])c1,i,3.4,-0.5
C[C@@H]1CN([C@@H](C)CO)C(=O)c2cc(-c3ccncc3)cnc2O[C@H]1CN(C)C,+,x,x
CCc1ccc(CCC(=O)Nc2ccc(I)cc2)o1,i,-0.4,13.0
